In the supplement of paper PMC3334620:
Over roughly 33,000 sequences, “E-score (-0.5 to 0.5)” has its median near -0.036; the highest 2% begin near 0.37. Shown is part of a subset that was picked to be rich in the highest values.

Target: T1, Yer064c (UniProt P40041)
T1 sequence: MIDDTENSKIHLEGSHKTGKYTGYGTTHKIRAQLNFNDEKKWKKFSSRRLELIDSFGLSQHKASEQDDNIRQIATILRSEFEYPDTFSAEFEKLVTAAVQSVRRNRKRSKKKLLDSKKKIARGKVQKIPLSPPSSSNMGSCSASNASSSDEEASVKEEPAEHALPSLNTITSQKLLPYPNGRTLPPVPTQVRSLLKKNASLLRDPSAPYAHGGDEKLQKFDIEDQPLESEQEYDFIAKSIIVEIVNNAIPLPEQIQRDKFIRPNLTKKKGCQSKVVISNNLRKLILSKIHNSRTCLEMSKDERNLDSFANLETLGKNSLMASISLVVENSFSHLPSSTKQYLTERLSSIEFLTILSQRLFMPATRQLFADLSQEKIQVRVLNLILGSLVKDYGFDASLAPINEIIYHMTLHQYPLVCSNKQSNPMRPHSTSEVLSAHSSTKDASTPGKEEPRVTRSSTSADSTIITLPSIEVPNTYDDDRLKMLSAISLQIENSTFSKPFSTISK
Test: PBM E-score (8-mer binding enrichment) (E-score (-0.5 to 0.5)); higher = stronger / more preferred TF binding
Settings: protein concentration: 200 nM; construct: GST-full length
Description: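 Universal 'all 10-mer' protein binding microarrays (Agilent AMADID 015681) probed with GST-tagged S. cerevisiae TFs (full-length or DBD) made by in vitro transcription/translation (PURExpress), about 100-200 nM. Bound TF was detected with fluorescent anti-GST. Each ungapped 8-mer (which stands for itself and its reverse complement) is scored by the PBM enrichment score (E-score), a modified Wilcoxon-Mann-Whitney statistic from -0.5 to +0.5, computed with the Universal PBM Analysis Suite. Scale: above 0.35 generally sequence-specific binding.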

Sequence	PBM E-score
CCGACTTC	-0.0761
GCTAGTTA	0.00744
CGTTCACA	0.0136
GTCATACA	0.374
GCACCCCA	-0.26
GGACTCCA	0.176
TGTATCAA	0.187
CACTAGTC	0.274
CAGACTCA	0.396
GGGAGACC	-0.259
AGTCTTAC	0.415
AACTATCA	0.104
CGTCAGAG	-0.136
AACAGTCG	0.209
CGACTCCG	0.332
TAATCATA	0.457
CGGACTAA	0.342
GGGGTGGA	-0.205
AGAGTCAA	0.436
ACACATTG	0.0326
CTATCCCA	-0.208
AGGAGTCC	0.297
CTTACTAC	-0.0948

Sequence	PBM E-score
CGACTAAA	0.41
ATTCTTCC	-0.102
AAATGACG	0.0769
GGGTGGGA	-0.139
ATAGAGTG	0.00994
CGTACGCA	-0.195
CTGCCTAC	-0.0918
CTTGTGAC	0.222
AGGACTCA	0.468
TGCATTAA	0.0992
TGAGTCAA	0.489
ATTCGTGG	0.186
CTTGACTA	0.435
GCCTGCGA	-0.22
CATCATTA	0.161
TACTGATA	0.0643
GAGCACTC	-0.182
ACTAGTCT	0.345
GACTCGAA	0.396
CAGCAAGA	-0.11
CGTTTCGC	-0.125
ACACTCCG	-0.136
ACCTGACG	-0.192

Sequence	PBM E-score
CTCGATGC	-0.0842
CCGGGGGC	-0.128
ACCGAGTA	-0.0874
ATCATGAG	0.34
ACTCCACG	0.0785
GTCATCGA	0.389
TGAAGCCA	0.114
AGTCAAAT	0.412
GCAGATGC	-0.257
CGTTATCC	-0.11
GATCATCA	0.142
ACTGTTGC	-0.0887
GGTCAGCA	-0.0951
TCTCGAAA	0.0754
ATGTCTCA	0.414
AGTCACAC	0.477
CTTAATCA	0.45
AGCGATCC	-0.315
CGACTCAC	0.468
CGAGTCTC	0.307
GGACCATA	-0.109
AGTGATTA	0.4
ACTCATCG	0.409

Sequence	PBM E-score
CAGATTAA	0.183
CAGGGGCC	-0.269
GCTGACAA	0.00774
CCCCGTAA	-0.0314
CACTCTTA	-0.016
CGAGTCGC	0.383
AACTCTTA	0.0866
AACTCTAC	-0.212
AGTGACAC	-0.0262
ATCGTGAG	0.124
CGAAGGAC	0.079
AACGAGTT	0.0273
CCAGTCGC	-0.0128
ACTGCGAC	0.228
AGTTGCCA	-0.223
AGGGAGTC	0.44
AATTAGTG	0.0657
GACGTCGA	-0.14
GGTCCATA	-0.194
TGAATCAA	0.419
GAAAGTCC	-0.215
ATGTCATG	0.214
AGTGACGA	0.218

Sequence	PBM E-score
CGCGTTCA	0.0376
CCAGTCGA	0.00412
AGGGACTA	0.222
AACTTTGC	-0.113
GTCGCTCA	0.171
CTGTAAGC	-0.0285
ACATGACG	-0.00033
CTAATCGC	0.128
CGTTCCAC	-0.25
AGGTGAAA	0.0659
CGTCGAGA	0.0495
GACACGCA	-0.104
CAGTCATA	0.448
CCTAATTA	-0.151
AATCCAGC	-0.149
CTCAAATC	0.158
CCGGGCCC	-0.315
AGACTATA	0.35
AAGCTTAA	0.0226
ATAATCAG	0.33
